Test systems include NCI-H23 lung; NCI-H226 lung; NCI-H322M lung; HOP-62 NSCLC; NCI-H460 lung; HOP-92 NSCLC; NCI-H522 lung; A549/ATCC NSCLC; 786-0 renal; COLO 205 colon.
Common to all, as to assay: NCI-60 one-dose screen, 48 h (100 = growth as untreated, 0 = no growth, -100 = all killed)
Common to all, as to conditions: 10 µM unless noted

Molecules are shown by their SMILES. Where “and” joins values, the source holds several entries; their conditions need not be identical. Equal values may be shown once. Compounds without any hit were thinned out: in the full panel of roughly 83,000, 20% have a hit.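 Assay: single dose, 48 h. Readout: percent growth (0 = no net growth; negative = cell death). Active: <10.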 A number with no mark means an inactive call. Calls of active or inactive are those of the source.

`CCOC(=O)C(=Cc1ccc(C#N)cc1)C(=O)OCC`: the growth in the assay on NCI-H23 lung was 55.5%; in the assay on NCI-H226 lung, -36.3% (active); in the assay with NCI-H322M lung, 73.2%; in the assay with HOP-62 NSCLC, 104%; with NCI-H460 lung it was 81.6%; in the assay with HOP-92 NSCLC, 58.3%. Besides, the growth in the assay on NCI-H522 lung is -24.6% (active); in the assay on A549/ATCC NSCLC, 53.2%; in the assay on 786-0 renal it was 0.647% (active); in the assay on COLO 205 colon, 4.69% (active).

For `CC(C)=CCc1cc(O)c(O)c2oc3cc(O)cc(O)c3c(=O)c12`, the growth with NCI-H23 lung is 51.1%; in the assay with NCI-H226 lung it was 96.9%; in the assay with NCI-H322M lung, 75.1%; in the assay on HOP-62 NSCLC it was 45.9%; in the assay on NCI-H460 lung, 25.1%; in the assay on HOP-92 NSCLC it was 86.9%. Further, the growth in the assay with NCI-H522 lung was 58.4%; in the assay with A549/ATCC NSCLC, 43.3%; in the assay with 786-0 renal, 64.8%; in the assay on COLO 205 colon, 91.7%.

Turning to `O=C1OCC2=C1C(c1cccc([N+](=O)[O-])c1)c1cc3c(cc1N2CCO)CCC3` (stereo not given), the growth in the assay on NCI-H23 lung is 23.2%; in the assay on NCI-H226 lung it was 38.2%; with NCI-H322M lung, 37.2%; with HOP-62 NSCLC, 31.3%; in the assay with NCI-H460 lung, 3.63% (active); with HOP-92 NSCLC it was 51.4%. Also, the growth is -4.9% (active) in the assay with NCI-H522 lung, 11.7% with A549/ATCC NSCLC, 25.2% in the assay on 786-0 renal and -27.1% (active) with COLO 205 colon.

In the case of `Cc1ccc(-c2nc3nc(-c4ccccc4)nc(N4CCCNCC4)c3o2)cc1`, the growth in the assay on NCI-H23 lung was 19.4%; in the assay with NCI-H226 lung, 88.9%; with NCI-H322M lung, -6.9% (active); in the assay on HOP-62 NSCLC it was -27.1% (active); in the assay on NCI-H460 lung, -57.7% (active); with HOP-92 NSCLC, -33.5% (active). Also, the growth in the assay on NCI-H522 lung was -69.6% (active); with A549/ATCC NSCLC, -66.5% (active); in the assay with 786-0 renal, -97.1% (active); in the assay on COLO 205 colon, -86.9% (active).

Consider `COC(=O)c1nc(-c2ccc(C)cc2)oc1S(=O)(=O)c1ccc(Cl)cc1`, for which the growth was 91.3% with NCI-H23 lung; 96% with NCI-H226 lung; 99.6% in the assay on NCI-H322M lung; 97.4% in the assay on HOP-62 NSCLC; 109% in the assay with NCI-H460 lung; 95.1% with HOP-92 NSCLC. Besides, the growth in the assay with NCI-H522 lung is 59.6%; in the assay on A549/ATCC NSCLC, 100%; with 786-0 renal, 86.1%; in the assay on COLO 205 colon, 70.5%.

For the molecule `O=C(NNc1ccccc1)c1ccccc1`, the growth in the assay on NCI-H23 lung is 98.2% and 95.8%; in the assay on NCI-H226 lung it was 93% and 105%; in the assay on NCI-H322M lung, 66.8%; in the assay on HOP-62 NSCLC, 99.1% and 47.3%; in the assay on NCI-H460 lung it was 85.1%; with HOP-92 NSCLC it was 102% and 95.2%. For the same molecule, the growth was 48.1% in the assay on NCI-H522 lung; 72.5% and 64.1% in the assay on A549/ATCC NSCLC; 86.1% and 64.6% in the assay with 786-0 renal; 95% and 65.3% with COLO 205 colon.

Take `N#Cc1c(-c2cccc(F)c2)cc(-c2cccnc2)[nH]c1=O`: the growth was 105% with NCI-H23 lung; 101% with NCI-H226 lung; 101% in the assay on NCI-H322M lung; 95.7% with HOP-62 NSCLC; 109% with NCI-H460 lung; 110% in the assay with HOP-92 NSCLC. Also, the growth in the assay with NCI-H522 lung was 90.1%; in the assay on A549/ATCC NSCLC, 101%; in the assay on 786-0 renal, 97.6%; in the assay with COLO 205 colon, 108%.

Regarding `Cc1nc(-n2[nH]c(=O)ccc2=O)sc1N=Nc1ccccc1`, the growth in the assay on NCI-H23 lung is 103%; with NCI-H226 lung, 85.3%; in the assay with NCI-H322M lung it was 97.3%; with HOP-62 NSCLC, 94.3%; in the assay with NCI-H460 lung, 102%; with HOP-92 NSCLC, 96.6%. The growth is 103% with NCI-H522 lung, 104% in the assay with A549/ATCC NSCLC, 94.4% with 786-0 renal and 112% in the assay on COLO 205 colon.

As to `C#CCOc1cccc(Nc2ncc3ncn(C4CCN(C(=O)CCl)C4)c3n2)c1` (stereo not given), the growth in the assay with NCI-H23 lung is 45.2% [6.25 µM]; in the assay on NCI-H226 lung it was 23.3% [6.25 µM]; in the assay with NCI-H322M lung it was 78.6% [6.25 µM]; in the assay on HOP-62 NSCLC it was 78.3% [6.25 µM]; with NCI-H460 lung, 72.1% [6.25 µM]; in the assay with HOP-92 NSCLC it was 73% [6.25 µM]. The growth in the assay on NCI-H522 lung was -77.4% [6.25 µM] (active); with A549/ATCC NSCLC it was 78.5% [6.25 µM]; with 786-0 renal it was -4.37% [6.25 µM] (active); in the assay with COLO 205 colon, -84% [6.25 µM] (active).

As to `COc1ccc(C2=C(CN)C(O)NC(=NCC(=O)c3ccc4ccccc4c3)N2)cc1` (stereo not given), the growth in the assay with NCI-H23 lung was 103%; with NCI-H226 lung, 100%; in the assay with NCI-H322M lung, 104%; with HOP-62 NSCLC it was 98.7%; in the assay with NCI-H460 lung it was 114%; in the assay with HOP-92 NSCLC, 113%. The growth in the assay with NCI-H522 lung was 86%; in the assay on A549/ATCC NSCLC, 95.5%; in the assay on 786-0 renal, 98.5%; in the assay with COLO 205 colon it was 87.4%.

For `O=c1ccc2nc(-c3ccccn3)nn(-c3ccccc3)c-2c1`, the growth with NCI-H23 lung is 89.5%; in the assay on NCI-H226 lung, 90.1%; in the assay on NCI-H322M lung, 102%; with HOP-62 NSCLC, 93.4%; with NCI-H460 lung, 109%; in the assay with HOP-92 NSCLC, 36.8%. The growth is -45% (active) in the assay with NCI-H522 lung, 101% in the assay on A549/ATCC NSCLC, 53.6% with 786-0 renal and -59.4% (active) in the assay on COLO 205 colon.

Turning to `CCOC(=O)CCCn1c(-c2ccccc2)cc(-c2ccccc2)c(C#N)c1=O`, the growth in the assay on NCI-H23 lung is 83.5%; in the assay on NCI-H226 lung, 89.5%; in the assay with NCI-H322M lung, 97.8%; with HOP-62 NSCLC, 93.7%; with NCI-H460 lung, 65.4%; with HOP-92 NSCLC it was 48.3%. Moreover, the growth was 70.1% with NCI-H522 lung, 84.3% in the assay with A549/ATCC NSCLC, 88.8% with 786-0 renal and 98.4% in the assay on COLO 205 colon.

Regarding `CCOC(=O)N(O)c1ccc(/C=C/c2ccccc2)cc1`, the growth with NCI-H23 lung was 75.9% and 51.3%; in the assay with NCI-H226 lung, -39.4% (active); in the assay with NCI-H322M lung, 79.6% and 76.4%; with HOP-62 NSCLC, 66.5%; in the assay on NCI-H460 lung, 23.5% and 22%; with HOP-92 NSCLC, 67.4%. For the same molecule, the growth in the assay on NCI-H522 lung is 67.5% and 48.4%; in the assay on A549/ATCC NSCLC it was 44% and 77.1%; in the assay on 786-0 renal it was 70.3% and 73.7%; in the assay with COLO 205 colon, 88.5% and 84.7%.

The values above are taken from PubChem BioAssay (NCI).
